Consider 17 compounds from ChEMBL document CHEMBL1961873, “Compounds: GSK PKIS; Assays: Nanosyn kinase panel” (2012).

In experiment [1] the target is Ribosomal protein S6 kinase alpha-6 (Homo sapiens) (UniProt Q9UK32). Particulars: at 1 µM.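 Note: each value is a mean inhibition of RSK4 from a GSK PKIS panel screen.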
Experiment [2] has as its target T1, Serine/threonine-protein kinase Sgk1 (Homo sapiens) (UniProt O00141).
T1 sequence (whole entry): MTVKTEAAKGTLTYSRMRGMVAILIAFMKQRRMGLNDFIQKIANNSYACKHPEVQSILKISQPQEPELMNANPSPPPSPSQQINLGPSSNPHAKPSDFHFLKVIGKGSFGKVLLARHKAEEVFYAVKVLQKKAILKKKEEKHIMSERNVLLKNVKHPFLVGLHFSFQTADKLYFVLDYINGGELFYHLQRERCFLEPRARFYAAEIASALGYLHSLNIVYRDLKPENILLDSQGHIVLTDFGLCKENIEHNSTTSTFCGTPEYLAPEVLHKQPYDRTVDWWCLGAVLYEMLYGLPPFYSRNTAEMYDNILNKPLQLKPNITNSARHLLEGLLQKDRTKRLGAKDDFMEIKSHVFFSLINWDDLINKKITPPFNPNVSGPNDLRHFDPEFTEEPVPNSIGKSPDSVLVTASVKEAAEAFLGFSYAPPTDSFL
Particulars: at 0.1 µM.

The target of experiment [3] is T1, Serine/threonine-protein kinase Sgk1 (Homo sapiens). Particulars: at 1 µM.
Experiment [4] deals with T2, Serine/threonine-protein kinase Sgk2 (Homo sapiens) (UniProt Q9HBY8).
T2 sequence (whole entry): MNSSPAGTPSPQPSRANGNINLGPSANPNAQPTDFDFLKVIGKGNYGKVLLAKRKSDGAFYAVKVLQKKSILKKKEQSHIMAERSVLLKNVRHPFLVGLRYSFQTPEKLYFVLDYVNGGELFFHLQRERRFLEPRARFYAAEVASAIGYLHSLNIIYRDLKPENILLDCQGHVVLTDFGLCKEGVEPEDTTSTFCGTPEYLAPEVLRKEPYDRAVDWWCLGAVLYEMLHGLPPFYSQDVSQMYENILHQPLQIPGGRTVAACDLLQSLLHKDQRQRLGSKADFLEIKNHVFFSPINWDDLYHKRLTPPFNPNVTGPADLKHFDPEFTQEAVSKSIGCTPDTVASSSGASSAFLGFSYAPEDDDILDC
Particulars: at 0.1 µM.

For experiment [5], the target named is T2, Serine/threonine-protein kinase Sgk2 (Homo sapiens). Particulars: at 1 µM.
Experiment [6] deals with T3, Serine/threonine-protein kinase Sgk3 (Homo sapiens) (UniProt Q96BR1).
T3 sequence (whole entry): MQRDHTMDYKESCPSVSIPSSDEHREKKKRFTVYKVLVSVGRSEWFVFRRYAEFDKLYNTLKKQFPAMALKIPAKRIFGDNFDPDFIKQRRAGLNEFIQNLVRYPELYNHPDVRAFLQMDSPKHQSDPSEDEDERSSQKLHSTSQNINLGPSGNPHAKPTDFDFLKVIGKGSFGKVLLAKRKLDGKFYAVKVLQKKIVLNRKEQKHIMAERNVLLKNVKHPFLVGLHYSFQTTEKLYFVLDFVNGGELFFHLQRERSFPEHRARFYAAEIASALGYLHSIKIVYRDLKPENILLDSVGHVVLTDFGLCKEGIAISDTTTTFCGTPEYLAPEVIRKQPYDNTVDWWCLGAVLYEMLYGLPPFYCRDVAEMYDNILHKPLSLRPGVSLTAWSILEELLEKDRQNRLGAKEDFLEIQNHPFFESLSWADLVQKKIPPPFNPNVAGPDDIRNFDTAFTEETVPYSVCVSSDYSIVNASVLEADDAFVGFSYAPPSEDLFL
Particulars: at 0.1 µM.

The target of experiment [7] is T3, Serine/threonine-protein kinase Sgk3 (Homo sapiens). The settings on record: at 1 µM.
The target in experiment [8] is 5'-AMP-activated protein kinase catalytic subunit alpha-1 (Homo sapiens) (UniProt Q13131). The settings on record: at 0.1 µM.
Experiment [9] has the same target. The settings on record: at 1 µM.
The target in experiment [10] is 5'-AMP-activated protein kinase catalytic subunit alpha-2 (Homo sapiens) (UniProt P54646). Particulars: at 0.1 µM.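 Note: mean inhibition measured on the AMPK complex of alpha2, beta1 and gamma1 subunits.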
5'-AMP-activated protein kinase catalytic subunit alpha-2 (Homo sapiens), sequence (P54646 whole entry, looked up): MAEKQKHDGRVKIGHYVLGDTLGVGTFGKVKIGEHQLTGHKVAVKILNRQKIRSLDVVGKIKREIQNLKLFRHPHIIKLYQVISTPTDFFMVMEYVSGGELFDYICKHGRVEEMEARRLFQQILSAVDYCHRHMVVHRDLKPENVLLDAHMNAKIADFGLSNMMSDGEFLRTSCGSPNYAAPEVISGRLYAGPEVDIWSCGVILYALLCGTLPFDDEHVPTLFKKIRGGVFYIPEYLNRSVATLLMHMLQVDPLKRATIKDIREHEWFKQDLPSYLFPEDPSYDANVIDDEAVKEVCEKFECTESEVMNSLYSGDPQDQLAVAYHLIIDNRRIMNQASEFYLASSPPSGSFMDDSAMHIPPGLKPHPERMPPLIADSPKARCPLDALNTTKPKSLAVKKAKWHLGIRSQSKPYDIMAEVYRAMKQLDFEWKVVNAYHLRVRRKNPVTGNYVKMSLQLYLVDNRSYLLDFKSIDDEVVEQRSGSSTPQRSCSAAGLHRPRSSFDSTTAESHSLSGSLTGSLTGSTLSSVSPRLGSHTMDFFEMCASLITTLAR

5'-AMP-activated protein kinase catalytic subunit alpha-1 (Homo sapiens), sequence (Q13131 whole entry, looked up): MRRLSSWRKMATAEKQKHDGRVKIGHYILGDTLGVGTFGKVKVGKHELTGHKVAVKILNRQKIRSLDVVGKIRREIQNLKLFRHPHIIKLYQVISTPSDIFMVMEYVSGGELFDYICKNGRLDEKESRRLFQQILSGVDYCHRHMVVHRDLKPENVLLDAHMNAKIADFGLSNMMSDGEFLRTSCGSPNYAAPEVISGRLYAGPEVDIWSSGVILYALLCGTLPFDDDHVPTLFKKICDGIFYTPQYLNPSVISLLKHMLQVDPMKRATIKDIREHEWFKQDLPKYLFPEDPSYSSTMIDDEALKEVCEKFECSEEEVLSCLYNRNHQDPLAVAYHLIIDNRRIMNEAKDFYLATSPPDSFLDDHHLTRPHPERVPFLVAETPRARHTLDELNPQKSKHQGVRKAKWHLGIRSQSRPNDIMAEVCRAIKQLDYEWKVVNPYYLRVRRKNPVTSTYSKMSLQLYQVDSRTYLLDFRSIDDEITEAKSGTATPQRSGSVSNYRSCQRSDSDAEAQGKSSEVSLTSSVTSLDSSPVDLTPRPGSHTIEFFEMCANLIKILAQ
Ribosomal protein S6 kinase alpha-6 (Homo sapiens), sequence (Q9UK32 whole entry): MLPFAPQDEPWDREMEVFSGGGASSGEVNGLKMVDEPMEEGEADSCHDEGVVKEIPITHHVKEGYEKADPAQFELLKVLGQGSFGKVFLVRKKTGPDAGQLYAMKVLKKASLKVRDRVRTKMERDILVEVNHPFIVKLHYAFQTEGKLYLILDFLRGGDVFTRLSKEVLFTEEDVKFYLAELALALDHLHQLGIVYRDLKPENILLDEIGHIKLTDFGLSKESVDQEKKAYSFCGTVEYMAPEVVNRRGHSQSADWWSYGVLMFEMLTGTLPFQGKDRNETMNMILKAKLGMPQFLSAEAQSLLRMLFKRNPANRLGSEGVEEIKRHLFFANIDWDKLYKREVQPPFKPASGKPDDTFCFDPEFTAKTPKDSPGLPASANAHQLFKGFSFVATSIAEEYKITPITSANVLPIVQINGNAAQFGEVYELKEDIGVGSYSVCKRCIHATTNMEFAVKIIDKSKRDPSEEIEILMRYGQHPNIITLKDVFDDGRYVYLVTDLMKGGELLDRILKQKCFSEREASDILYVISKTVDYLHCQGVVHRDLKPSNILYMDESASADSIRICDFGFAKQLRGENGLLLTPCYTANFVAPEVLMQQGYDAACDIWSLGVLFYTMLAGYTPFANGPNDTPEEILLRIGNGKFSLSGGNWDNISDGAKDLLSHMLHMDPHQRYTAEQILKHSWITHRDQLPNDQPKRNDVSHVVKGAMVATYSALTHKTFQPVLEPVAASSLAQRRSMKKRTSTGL

By inhibition is commonly meant the drop in the measured response relative to a control, in per cent. Consider `COc1ccc2cc(-c3c(-c4ccncc4)nc(-c4ccc([S+](C)[O-])cc4C)n3C)ccc2c1` (stereo not given), for which the inhibition in [1] was 0.61%; in [2] it was -0.3%; in [3], 0.17%; in [4], -1.2%; in experiment [5], 0.22%; in experiment [6], -0.05%. Further, the inhibition in experiment [7] was 0.65%; in experiment [8], -0.62%; in experiment [9], -0.8%; in experiment [10], 3.22%.

On to `Fc1ccc(-c2ncn(C3CCNCC3)c2-c2ccnc(Oc3ccc(F)c(F)c3)n2)cc1`, for which the inhibition is -0.02% in experiment [1]; 1.79% in experiment [2]; 3.94% in experiment [3]; 3.89% in experiment [4]; 3.96% in experiment [5]; 2.65% in [6]. Moreover, the inhibition in [7] stood at 2.26%; in [8] it was 4.6%; in [9] it was 5.31%; in experiment [10], 3.75%.

In the case of `COc1cc2ncn(-c3cc(OCc4cccs4)c(C(N)=O)s3)c2cc1OC`, the inhibition is 9.08% in experiment [1]; 5.73% in [2]; 8.78% in experiment [3]; 4.34% in experiment [4]; 10.6% in [5]; 5.06% in [6]. In addition, the inhibition worked out at 6.9% in [7], 3.16% in [8], 12.8% in experiment [9] and 3.12% in [10].

On to `C[C@@H](Oc1cc(-n2cnc3ccc(OC4CCN(C)CC4)cc32)sc1C(N)=O)c1ccccc1Cl`, for which the inhibition in [1] amounted to 40.4%; in experiment [2] it was 1.16%; in experiment [3], 1.49%; in experiment [4], 2.92%; in experiment [5] it was 1.45%; in experiment [6], 3.29%. For the same compound, the inhibition in experiment [7] came out at 2.26%; in experiment [8], 5.35%; in experiment [9], 21.6%; in experiment [10], 5.98%.

With `CCc1cccc(CC)c1/C=C/c1cncc(C(=O)NC)c1`, the inhibition in [1] is 1.72%; in experiment [2], 2.19%; in experiment [3], -0.86%; in [4], 3.62%; in experiment [5], -2.52%; in [6], 0.54%. Besides, the inhibition in experiment [7] turned out to be 0.72%; in [8], 1.05%; in [9], 1.48%; in experiment [10], 0.22%.

As to `CCN(CC)Cc1ccc(Nc2nccc(-c3cnn4ncccc34)n2)cc1`, the inhibition amounted to 9.62% in [1]; 1.11% in [2]; 7.61% in experiment [3]; 3.89% in experiment [4]; 4.57% in experiment [5]; 3.92% in experiment [6]. The inhibition in experiment [7] is 2.8%; in [8], 3.26%; in experiment [9] it was 9.99%; in experiment [10], 7.01%.

Take `COc1cccc(/C=N/Nc2ncnc3c2cnn3-c2cccc(OC)c2)c1`: the inhibition in experiment [1] came out at 1.54%; in experiment [2] it was 1.88%; in [3], 1.38%; in [4], 1.32%; in experiment [5], 2.15%; in experiment [6], 2.71%. Also, the inhibition in experiment [7] was 2.43%; in experiment [8] it was 1.52%; in experiment [9] it was 2.74%; in experiment [10] it was 5.39%.

`COc1cc(Nc2ncc3c(C)nc(-c4cccc(C(F)(F)F)c4)n3n2)cc(OC)c1OC`: the inhibition was 29.1% in experiment [1]; 3.85% in experiment [2]; 8.66% in [3]; -1.55% in [4]; 6.37% in [5]; 5.08% in [6]. Moreover, the inhibition came to 8.49% in experiment [7], 6.54% in [8], 39.2% in experiment [9] and 5.38% in experiment [10].

Turning to `O=C1Nc2ccc(I)cc2C1=Cc1cc(Br)c(O)c(Br)c1`, the inhibition in [1] is 3.84%; in experiment [2], 0.41%; in experiment [3], 2.04%; in [4] it was 1.05%; in experiment [5] it was 0.89%; in experiment [6], 3.3%. Moreover, the inhibition turned out to be 1.73% in experiment [7], 1.53% in [8], 3.41% in experiment [9] and 6.97% in experiment [10].

With `NC(=O)Cc1ccccc1Oc1nccc(-c2c(-c3ccc(F)cc3)ncn2C2CCNCC2)n1`, the inhibition is 2.01% in experiment [1]; -0.43% in experiment [2]; 0.48% in experiment [3]; 1.13% in experiment [4]; 0.76% in experiment [5]; 0.96% in experiment [6]. Also, the inhibition came to 0.86% in [7], 2.61% in experiment [8], 1.44% in experiment [9] and 1.24% in [10].

Regarding `COc1cc2ncn(-c3cc(OCc4ccccc4C(F)(F)F)c(C(C)=O)s3)c2cc1OC`, the inhibition in experiment [1] turned out to be 1.71%; in experiment [2], 2.88%; in experiment [3], 2.59%; in experiment [4] it was 3.09%; in experiment [5] it was 3.04%; in experiment [6], 3.08%. The inhibition in experiment [7] was 2.17%; in [8], 1.8%; in [9] it was 2.83%; in experiment [10], -0.02%.

Take `Clc1ccc(CNc2nccc(-c3cnn4ncccc34)n2)cc1`: the inhibition in experiment [1] was 0.72%; in experiment [2], 0.33%; in experiment [3] it was 3.99%; in [4], 3.3%; in [5] it was 1.91%; in experiment [6] it was 0.59%. Besides, the inhibition is 0.73% in experiment [7], -0.21% in [8], 1.83% in experiment [9] and -4.66% in [10].

For `CCS(=O)(=O)c1ccc(OC)c(Nc2ncc(-c3cccc(-c4ccccc4F)c3)o2)c1`, the inhibition is 0.75% in experiment [1]; 1.23% in [2]; 0.04% in [3]; 1.37% in experiment [4]; 1.29% in [5]; -0.5% in experiment [6]. Besides, the inhibition in [7] was -0.32%; in [8] it was 0.4%; in [9], 0.95%; in experiment [10] it was 1.79%.

In the case of `NC(=O)c1ccc(Oc2nccc(-c3c(-c4ccc(F)cc4)ncn3C3CCNCC3)n2)cc1`, the inhibition in [1] was found to be 3.24%; in experiment [2], 2.88%; in experiment [3], 3.6%; in experiment [4] it was 1.93%; in experiment [5], 4.5%; in [6] it was 3.5%. Also, the inhibition in [7] was 2.61%; in experiment [8] it was 2.33%; in [9], 3.68%; in [10], 7.31%.

Take `Cc1ccc(C(=O)NC2CCC2)cc1-c1ccc(C(=O)NCC2CC2)cc1`: the inhibition is 1.08% in [1]; 2.17% in experiment [2]; 2.8% in experiment [3]; 0.49% in experiment [4]; -2.52% in [5]; 0.54% in experiment [6]. Besides, the inhibition in experiment [7] came out at 1.57%; in experiment [8], 1.41%; in [9], 1.46%; in experiment [10], 1.35%.

On to `COc1ccc(C2=C(N3CCc4ccccc43)C(=O)NC2=O)cc1`, for which the inhibition is 4.12% in experiment [1]; 5.57% in experiment [2]; 2.06% in [3]; -2.15% in experiment [4]; -5.83% in [5]; 4.38% in [6]. Also, the inhibition in experiment [7] turned out to be 1.94%; in experiment [8], 4.29%; in experiment [9], 5.67%; in experiment [10], 1.73%.

As to `COC(=O)Nc1nc2ccc(Sc3ccc(NC(=O)Nc4cc(C(F)(F)F)ccc4F)cc3)cc2[nH]1`, the inhibition in [1] is 0.24%; in [2], 0.54%; in experiment [3] it was 4.52%; in experiment [4], 0.41%; in [5] it was 0.74%; in experiment [6], -0.29%. The inhibition was 0.03% in [7], 0.86% in experiment [8], 0.23% in experiment [9] and -4.11% in [10].
